Source: the supplement of paper PMC11732987, “Enantioselective OTUD7B fragment discovery through chemoproteomics screening and high-throughput optimisation” (Communications Chemistry, 2025)

Assays:
Test in all cases: log2 ratio of Biotin-Ahx-Ub-VS probe labelling (fragment/DMSO); higher = less target engagement (more negative = stronger competition), active = hit call of the paper (q ≤ 0.05, log2 ratio ≤ -1)
Settings in all cases: compound concentration: 200 uM; treatment time: 3 h
ALG13 = biological target: T1, ALG13 (UniProt Q9NP73)
T1 sequence (whole entry): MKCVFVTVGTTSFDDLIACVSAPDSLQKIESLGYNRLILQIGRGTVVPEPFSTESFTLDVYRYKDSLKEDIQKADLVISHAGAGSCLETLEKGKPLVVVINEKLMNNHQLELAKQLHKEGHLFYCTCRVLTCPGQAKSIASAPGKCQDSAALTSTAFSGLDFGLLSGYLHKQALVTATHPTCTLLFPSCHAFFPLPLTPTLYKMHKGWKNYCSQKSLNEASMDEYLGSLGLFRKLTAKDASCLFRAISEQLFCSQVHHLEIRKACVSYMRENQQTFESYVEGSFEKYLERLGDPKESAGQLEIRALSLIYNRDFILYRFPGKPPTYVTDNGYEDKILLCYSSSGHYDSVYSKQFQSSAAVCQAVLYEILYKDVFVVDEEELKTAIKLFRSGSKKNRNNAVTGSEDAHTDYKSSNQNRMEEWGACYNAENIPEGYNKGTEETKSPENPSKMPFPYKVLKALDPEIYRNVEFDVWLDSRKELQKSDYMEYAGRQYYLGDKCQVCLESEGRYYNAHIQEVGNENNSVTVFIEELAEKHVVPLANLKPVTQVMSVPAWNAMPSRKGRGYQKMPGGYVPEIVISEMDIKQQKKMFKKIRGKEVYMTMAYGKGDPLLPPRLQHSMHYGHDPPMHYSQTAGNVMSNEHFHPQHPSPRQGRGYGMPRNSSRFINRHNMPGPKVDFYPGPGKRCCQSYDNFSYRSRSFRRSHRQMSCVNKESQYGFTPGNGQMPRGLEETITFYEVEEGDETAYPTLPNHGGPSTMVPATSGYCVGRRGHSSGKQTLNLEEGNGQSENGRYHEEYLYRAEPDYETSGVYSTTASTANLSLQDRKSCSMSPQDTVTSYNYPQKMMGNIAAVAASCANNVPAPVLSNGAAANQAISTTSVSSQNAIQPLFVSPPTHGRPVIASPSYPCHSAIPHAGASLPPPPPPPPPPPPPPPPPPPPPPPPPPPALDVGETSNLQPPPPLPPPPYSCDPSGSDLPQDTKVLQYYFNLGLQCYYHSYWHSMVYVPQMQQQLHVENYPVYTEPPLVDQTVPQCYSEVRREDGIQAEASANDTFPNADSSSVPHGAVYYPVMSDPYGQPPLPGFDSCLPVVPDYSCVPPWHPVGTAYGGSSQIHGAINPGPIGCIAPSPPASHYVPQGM
Outline: (§1)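 HEK293T lysate (495 µg per sample, in Tris/CHAPS/IGEPAL buffer with protease inhibitors) was exposed in triplicate for 3 h to fragment at 200 µM or to vehicle, then to Biotin-Ahx-Ub-VS at 0.5 µM final for 1 h. Labelled DUBs were enriched on NeutrAvidin, digested with LysC and trypsin, and analysed by diaPASEF LC-MS/MS. Spectronaut label-free quantities were normalised to the global median, and values are average log2 ratios of fragment over vehicle from an unpaired t-test. Only proteins with ≥2 unique peptides were used.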

ATXN3 = ATXN3 (UniProt P54252)
Chain of ATXN3 (P54252 whole entry): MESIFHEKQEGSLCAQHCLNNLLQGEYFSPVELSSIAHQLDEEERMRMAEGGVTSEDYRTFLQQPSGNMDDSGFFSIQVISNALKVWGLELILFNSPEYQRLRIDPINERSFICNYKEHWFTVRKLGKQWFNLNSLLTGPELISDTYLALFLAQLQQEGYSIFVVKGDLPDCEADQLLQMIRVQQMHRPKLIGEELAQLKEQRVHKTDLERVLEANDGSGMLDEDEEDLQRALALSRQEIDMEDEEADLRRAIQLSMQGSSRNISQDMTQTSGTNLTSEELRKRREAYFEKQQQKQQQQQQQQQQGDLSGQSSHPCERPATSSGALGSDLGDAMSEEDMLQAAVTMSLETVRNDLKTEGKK
Outline: as §1

BAP1 = biological target: T2, BAP1 (UniProt Q92560)
T2 sequence (whole entry): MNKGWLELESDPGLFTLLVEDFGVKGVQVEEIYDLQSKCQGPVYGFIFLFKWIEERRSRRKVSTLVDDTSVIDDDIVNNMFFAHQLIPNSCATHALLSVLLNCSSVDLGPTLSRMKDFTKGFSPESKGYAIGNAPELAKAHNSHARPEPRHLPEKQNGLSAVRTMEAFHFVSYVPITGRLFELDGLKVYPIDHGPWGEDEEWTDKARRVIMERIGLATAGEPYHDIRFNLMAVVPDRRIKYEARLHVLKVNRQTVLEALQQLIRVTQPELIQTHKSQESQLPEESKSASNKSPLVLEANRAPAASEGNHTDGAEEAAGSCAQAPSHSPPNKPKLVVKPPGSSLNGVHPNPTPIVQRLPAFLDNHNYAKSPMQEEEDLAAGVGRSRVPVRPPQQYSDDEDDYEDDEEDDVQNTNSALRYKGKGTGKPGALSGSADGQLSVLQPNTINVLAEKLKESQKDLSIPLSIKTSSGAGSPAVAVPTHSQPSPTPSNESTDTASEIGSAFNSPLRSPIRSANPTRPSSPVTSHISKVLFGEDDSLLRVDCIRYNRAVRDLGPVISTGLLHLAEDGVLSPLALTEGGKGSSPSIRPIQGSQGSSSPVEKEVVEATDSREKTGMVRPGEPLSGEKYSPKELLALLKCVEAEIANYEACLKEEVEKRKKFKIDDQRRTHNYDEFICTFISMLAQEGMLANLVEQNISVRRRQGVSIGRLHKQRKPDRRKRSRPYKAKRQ
Outline: as §1

EIF3F = EIF3F (UniProt O00303)
Chain of EIF3F (O00303 whole entry): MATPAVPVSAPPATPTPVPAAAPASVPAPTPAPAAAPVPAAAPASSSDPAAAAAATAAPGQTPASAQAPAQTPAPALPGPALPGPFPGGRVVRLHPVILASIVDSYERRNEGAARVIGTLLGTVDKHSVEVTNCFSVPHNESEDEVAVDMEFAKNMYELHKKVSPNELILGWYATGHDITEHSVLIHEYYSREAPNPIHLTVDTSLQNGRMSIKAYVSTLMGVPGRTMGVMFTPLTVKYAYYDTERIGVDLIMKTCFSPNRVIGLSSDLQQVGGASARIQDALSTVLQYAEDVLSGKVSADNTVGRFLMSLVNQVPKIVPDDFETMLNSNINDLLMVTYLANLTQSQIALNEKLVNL
Outline: as §1

EIF3H = EIF3H (UniProt O15372)
Chain of EIF3H (O15372 whole entry): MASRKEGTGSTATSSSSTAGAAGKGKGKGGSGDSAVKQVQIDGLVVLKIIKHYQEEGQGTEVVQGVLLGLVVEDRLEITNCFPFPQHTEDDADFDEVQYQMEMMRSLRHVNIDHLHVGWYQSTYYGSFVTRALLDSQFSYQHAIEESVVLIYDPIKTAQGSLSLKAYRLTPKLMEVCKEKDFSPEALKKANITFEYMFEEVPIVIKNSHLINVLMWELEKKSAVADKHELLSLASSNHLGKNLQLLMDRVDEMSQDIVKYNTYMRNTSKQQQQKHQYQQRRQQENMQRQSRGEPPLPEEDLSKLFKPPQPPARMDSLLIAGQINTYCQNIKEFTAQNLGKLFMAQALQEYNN
Outline: as §1

FAM105A = biological target: T3, FAM105A (UniProt Q9NUU6)
T3 sequence (whole entry): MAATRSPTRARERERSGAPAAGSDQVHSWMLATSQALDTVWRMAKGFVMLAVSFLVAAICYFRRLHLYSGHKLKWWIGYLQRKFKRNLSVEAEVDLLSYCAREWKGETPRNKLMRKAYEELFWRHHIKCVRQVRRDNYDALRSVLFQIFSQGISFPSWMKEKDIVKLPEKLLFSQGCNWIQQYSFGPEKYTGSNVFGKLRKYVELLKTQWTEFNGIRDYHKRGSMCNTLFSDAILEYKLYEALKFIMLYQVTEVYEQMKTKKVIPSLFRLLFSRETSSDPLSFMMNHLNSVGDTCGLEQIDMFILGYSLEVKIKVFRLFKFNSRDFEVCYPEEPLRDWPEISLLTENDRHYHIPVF
Outline: as §1

OTUB1 = OTUB1 (UniProt Q96FW1)
Chain of OTUB1 (Q96FW1 whole entry): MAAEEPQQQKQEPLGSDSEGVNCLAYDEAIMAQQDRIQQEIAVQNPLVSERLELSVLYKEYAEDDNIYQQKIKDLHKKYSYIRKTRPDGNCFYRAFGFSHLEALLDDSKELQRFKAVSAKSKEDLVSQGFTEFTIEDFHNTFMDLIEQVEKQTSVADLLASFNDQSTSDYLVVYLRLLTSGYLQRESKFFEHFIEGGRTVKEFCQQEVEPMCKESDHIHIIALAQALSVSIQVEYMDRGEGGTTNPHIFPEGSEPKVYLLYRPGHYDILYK
Outline: as §1

OTUD4 = biological target: T4, OTUD4 (UniProt Q01804)
T4 sequence (whole entry): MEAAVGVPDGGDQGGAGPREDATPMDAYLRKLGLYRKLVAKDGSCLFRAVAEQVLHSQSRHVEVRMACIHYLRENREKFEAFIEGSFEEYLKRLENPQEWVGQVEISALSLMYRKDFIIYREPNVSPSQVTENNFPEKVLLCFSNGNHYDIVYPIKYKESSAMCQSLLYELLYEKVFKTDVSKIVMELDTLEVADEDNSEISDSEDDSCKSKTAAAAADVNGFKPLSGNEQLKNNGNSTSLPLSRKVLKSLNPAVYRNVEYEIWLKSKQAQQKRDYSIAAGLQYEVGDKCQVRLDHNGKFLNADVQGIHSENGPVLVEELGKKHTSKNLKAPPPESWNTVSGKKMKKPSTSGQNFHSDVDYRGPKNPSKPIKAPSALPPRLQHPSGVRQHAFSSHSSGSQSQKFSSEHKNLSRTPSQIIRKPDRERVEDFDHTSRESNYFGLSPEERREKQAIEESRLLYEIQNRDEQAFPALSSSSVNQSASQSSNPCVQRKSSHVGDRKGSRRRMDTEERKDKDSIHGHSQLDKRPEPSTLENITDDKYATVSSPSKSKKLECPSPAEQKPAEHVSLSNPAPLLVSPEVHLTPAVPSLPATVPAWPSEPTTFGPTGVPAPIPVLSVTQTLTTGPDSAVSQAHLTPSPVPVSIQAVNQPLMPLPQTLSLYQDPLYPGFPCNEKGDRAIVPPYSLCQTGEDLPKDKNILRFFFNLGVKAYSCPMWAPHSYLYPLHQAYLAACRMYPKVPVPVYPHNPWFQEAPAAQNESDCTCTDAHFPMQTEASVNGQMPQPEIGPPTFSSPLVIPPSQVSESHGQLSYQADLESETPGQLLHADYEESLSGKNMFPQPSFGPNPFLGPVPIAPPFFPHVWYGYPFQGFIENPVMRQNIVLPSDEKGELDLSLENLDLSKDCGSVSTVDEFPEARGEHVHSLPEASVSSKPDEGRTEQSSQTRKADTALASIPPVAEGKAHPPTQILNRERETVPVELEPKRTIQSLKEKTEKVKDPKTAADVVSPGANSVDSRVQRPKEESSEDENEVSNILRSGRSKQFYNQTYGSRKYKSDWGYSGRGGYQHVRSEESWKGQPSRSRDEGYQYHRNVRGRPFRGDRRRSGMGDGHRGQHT
Outline: as §1

OTUD5 = biological target: T5, OTUD5 (UniProt Q96G74)
T5 sequence (whole entry): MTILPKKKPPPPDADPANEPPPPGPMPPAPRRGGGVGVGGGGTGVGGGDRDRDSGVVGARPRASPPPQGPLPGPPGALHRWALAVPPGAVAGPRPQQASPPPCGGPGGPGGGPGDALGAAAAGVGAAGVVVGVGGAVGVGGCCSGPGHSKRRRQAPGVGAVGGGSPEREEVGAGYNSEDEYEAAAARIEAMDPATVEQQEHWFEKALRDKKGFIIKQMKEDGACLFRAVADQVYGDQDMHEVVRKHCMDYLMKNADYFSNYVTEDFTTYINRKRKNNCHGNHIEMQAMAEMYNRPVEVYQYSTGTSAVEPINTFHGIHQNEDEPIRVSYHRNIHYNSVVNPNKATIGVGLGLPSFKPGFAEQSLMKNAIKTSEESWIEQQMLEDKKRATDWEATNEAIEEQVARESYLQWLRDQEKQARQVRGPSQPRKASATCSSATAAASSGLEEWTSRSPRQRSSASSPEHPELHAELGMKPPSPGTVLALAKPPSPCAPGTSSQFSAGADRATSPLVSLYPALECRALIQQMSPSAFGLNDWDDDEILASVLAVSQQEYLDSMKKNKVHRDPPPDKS
Outline: as §1

Measured: log2 ratio of Biotin-Ahx-Ub-VS probe labelling

CC(=O)Nc1ccc(NC(=O)CCl)cc1
active: BAP1 -3.42
inactive: ALG13 0.0593 | ATXN3 -0.656 | EIF3F -0.081 | EIF3H -0.182 | FAM105A -0.285 | OTUB1 -0.24 | OTUD4 -0.296 | OTUD5 -0.406
